We go through 14 molecules from PubChem BioAssay AID2782 (National Center for Advancing Translational Sciences (NCATS), 2010).

Records with an inconclusive call do not appear. A call without a number means that no potency is given here. Calls of active or inactive are those of the source. The call rests on the fitted dose curve; in most records, active means well fitted inhibition curve with a large enough effect in the polarisation, with a control signal flat (not every such curve was filed as active); inconclusive means small, poorly fitted or top-dose-only effect, or effect the other way, or a change in a side signal; inactive means no such curve, though single readings can be large or run the other way; the % refers to the polarisation.
Potency means the concentration at half of the fitted maximal effect.

This experiment can be described thus: Confirmation of Inhibitors Targeting the Menin-MLL Interaction in MLL Related Leukemias: Competition With Texas Red Labeled MLL-derived Mutant Peptide. The conditions noted are these: fluorescence polarization, Texas Red MLL peptide displacement; series mostly up to 288 µM. An excerpt:
qHTS Assay for Inhibitors Targeting the Menin-MLL Interaction in MLL Related Leukemias
NIH Chemical Genomics Center [NCGC]
NIH Molecular Libraries Probe Centers Network [MLPCN]
Assay Submitter (PI): Jolanta Grembecka, Tomasz Cierpicki, University of Virginia
Translocations of the MLL (Mixed Lineage Leukemia) gene are frequently found in human leukemias affecting both children and adults. Fusion of MLL to one of more than 60 genes results in generation of oncogenic proteins upregulating Hox genes, which are vital to blood cell development. Patients harboring fusion of the MLL gene suffer from aggressive leukemias and respond poorly to available therapies. All of the oncogenic fusion proteins have a preserved N-terminal fragment of MLL that has been identified to interact with menin. It has been recently discovered that association with menin is critical to the leukemogenic activity of the MLL fusion oncoproteins. Selective targeting of the menin-MLL interaction could provide an attractive therapeutic approach to develop novel drugs for MLL-related leukemias. Small molecules blocking the menin-MLL interaction should reverse the oncogenic potential of MLL fusion proteins.
We have developed and optimized a fluorescence polarization-based assay for the identification of Menin-MLL inhibitors. The assay was run employing two different MLL-derived peptides. The present assay uses a 12 amino acid peptide labeled with fluorescein at its N-terminus. This peptide consists of the menin high affinity binding motif from MLL and is potently bound by menin. Another peptide with a mutated sequence, labeled with Texas Red, was used in parallel as a less stringent screen for inhibitors.
The present assay was run to confirm the activity of hits from the primary screen using the peptide with a mutated sequence, labeled with Texas Red.
The Menin protein, the MLL-wild type (w.t.) derived peptide (N-terminal 12 amino acids), the MLL-derived peptide labeled with Texas Red and the MLL-w.t. peptide labeled with Fluorescein were kindly supplied by laboratory of Dr. Jolanta Grembecka, University of Virginia. All protein and peptide solutions were stored in single use aliquots at -80C. The Eu3+ Cyrptate-conjugated mouse monoclonal antibody anti-6 Histidine (Eu3+-AB) and the Streptavidin-XL665 conjugate (XL665) were purchased from Cisbio International (Bedford, MA). All antibody and XL665 conjugate solution stocks were stored in single use aliquots at -20C. The Buffer components for all assays were purchased from Sigma-Aldrich (St. Louis, MO) and Invitrogen (Carlsbad, CA).
1. FP reaction buffer: 50 mM Tris-HCl pH 7.5, 50 mM NaCl, 1mM DTT.
Before use, 0.05% BSA is added.
2. Menin protein, MLL-w.t. labeled with fluorescein, MLL-mutant peptide labeled with texas red.
Stored in singe use aliquots at -80C.
3. MLL-w.t. unlabeled peptide as positive control: 10 uM final in FP buffer.
1. Prepare Menin at 200 nM, MLL-w.t.-fluorescein at 25 nM, and MLL-mutant-texas red at 50 nM mixture in FP buffer.
2. Prepare Menin at 200 nM, MLL-w.t.-fluorescein at 25 nM, MLL-mutant-texas red at 50 nM, and 10 uM MLL-w.t. unlabeled mixture in FP buffer.
3. Prepare MLL-w.t.-fluorescein at 25 nM and MLL-mutant-texas red at 50 nM mixture in FP buffer.
3. Dispense 4 ul per well of reagent in step 1 in columns 2, 4 - 48 in a black 1536 well plate, dispense 4 ul per well of reagents from steps 2 and 3 in columns 1 and 3 respectively. Incubate plate at ambient for 15 minutes.
4. Transfer 23 nl per well of compound to plate and incubate at ambient for 1 hr.
5. Read fluorescence polarization for each label using the PerkinElmer Envision.
Envision protocol for fluorescein: FITC FP Dual Enh Mirror, Excitation filter 480, Emission filter (1) P-pol 535, Emission filter (2) S-pol 535
Envision protocol for texas red: FP Dual Enh Mirror, Excitation filter 555, Emission filter (1) P-pol 632, Emission filter (2) S-pol 632
For orientation: Fluorescence polarisation rises when a labelled molecule tumbles more slowly, as on binding a larger partner.
For the molecule `O=C(O)CN1C(=O)CN=C(c2ccccn2)c2cc(Cl)ccc21`, the Potency entry is “inactive”.

Turning to `Cc1cc(C(=O)NP(=O)(N2CCOCC2)N2CCOCC2)c(C)n1C1CC1`, the Potency entry is “inactive”.

`CCCCCn1c(=O)c(C(=O)Nc2nc(CC(=O)OCC)cs2)c(O)c2ccccc21`: the Potency result is “inactive”.

As for `CCOP(=O)(OCC)C(NC(=O)c1ccccc1C)C(Cl)(Cl)Cl` (centres undefined), the Potency entry was “inactive”.

On to `CCCCn1c(=O)c(C(=O)Nc2ccsc2C(=O)OC)c(O)c2ccccc21`, for which the Potency was 14.2 µM (active).

For the molecule `COc1cc(/C=N/n2cnnc2)ccc1OC(=O)N(C)C`, the Potency entry is “inactive”.

Regarding `C[C@@H]1CC[C@@]2(NC1)O[C@H]1C[C@H]3[C@@H]4CC=C5C[C@@H](O)CC[C@]5(C)[C@H]4CC[C@]3(C)[C@H]1[C@@H]2C`, the Potency result is “inactive”.

As to `CC[C@]12C=CCN3CC[C@@]4(c5ccc(OC)cc5N(C)[C@H]4[C@@](O)(C(=O)OC)[C@@H]1OC(C)=O)C32` (some centres undefined), the Potency entry is “inactive”.

With `C[N+](C)(C)CC#CCN1CCCC1=O`, the Potency result was “inactive”.

As for `OC12C3C4CC5C6C4C1C6C(C53)N2CCc1cccc(F)c1` (centres undefined), the Potency entry is “inactive”.

Take `c1cc2cc(c1)C[n+]1ccc(c3ccccc31)NCc1ccc(cc1)CNc1cc[n+](c3ccccc13)C2`: the Potency was 100 µM (active).

In the case of `O=C(Nc1ccc2ccccc2c1)c1nn(C23CC4CC(CC(C4)C2)C3)cc1Br`, the Potency entry was “inactive”.

Take `COc1ccc(C(O)P(=O)(Oc2ccccc2)Oc2ccccc2)cc1` (centres undefined): the Potency result is “inactive”.

On to `O=C1NC(=O)C(=Cc2ccc3ccccc3c2)C(=O)N1`, for which the Potency entry is “inactive”.
